# Bioassay records: PubChem BioAssay, National Center for Advancing Translational Sciences (NCATS)
# D1 PAM: potentiators of human D1 dopamine receptor; P21728; actives 0.036% (n = 360,000); AID 504651; potentiation, % at 10 µM; HEK293 TREx D1 cells, calcium flux, dopamine EC20 potentiation; in the data active means potentiation above about 30%
# Target sequence (P21728 whole entry, looked up): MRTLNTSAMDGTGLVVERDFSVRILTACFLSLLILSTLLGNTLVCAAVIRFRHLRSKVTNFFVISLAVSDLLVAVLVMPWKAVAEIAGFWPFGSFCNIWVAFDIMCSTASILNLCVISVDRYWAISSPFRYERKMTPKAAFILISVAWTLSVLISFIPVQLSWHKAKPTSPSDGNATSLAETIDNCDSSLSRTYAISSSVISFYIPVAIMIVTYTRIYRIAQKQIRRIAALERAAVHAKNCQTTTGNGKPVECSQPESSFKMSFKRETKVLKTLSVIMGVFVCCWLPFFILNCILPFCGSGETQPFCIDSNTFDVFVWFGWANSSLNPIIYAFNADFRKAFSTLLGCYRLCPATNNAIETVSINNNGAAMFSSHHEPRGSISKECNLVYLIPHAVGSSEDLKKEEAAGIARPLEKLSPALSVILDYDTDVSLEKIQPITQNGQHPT
# D1 agonist: human D1 receptor agonism. AID 504660. P21728. HEK293 T-REx D1 cells, calcium flux, agonist mode. activation, % at 2 µM. actives 1% (n = 360,000); in the data active means activation above about 30%
#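 Agonism was scored from calcium flux recorded over 180 s (1 read/s) after pintool compound addition, following a 10-cycle baseline. Cells were inducible force-coupled HEK293 TREx D1, plated overnight at 30 C and loaded with no-wash calcium dye.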
# Chronic BCR inh: blocks chronic active B-cell receptor signaling. ABC-DLBCL IkBa-CBG/CBR reporter, luminescence ratio, 4 h. Potency, µM (series often up to 46.1 µM), usual class: inhibitors. actives 0.05% (n = 340,000); active means well fitted inhibition curve with a large enough effect in the signal ratio, with a control signal flat, not every such curve was filed as active; inconclusive means small, poorly fitted or top-dose-only effect, or effect the other way, or a change in a side signal; the % refers to the signal ratio
#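 TMD8 ABC-DLBCL cells carrying doxycycline-inducible green luciferase fused to IkappaBalpha plus unfused red luciferase were exposed to compounds (up to 46 uM) for 4 hrs at 37C. Activity came from the overlap-corrected green/red luminescence ratio.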
# DRD3 agonist: D3 dopamine receptor (human) agonism; P35462; D3R DiscoveRx beta-arrestin cells, luminescence, 90 min; max activation, %; actives 0.58% (n = 410,000); AID 652048; in the data active means max activation above about 30%
#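 Agonist-mode cell screen: cells plated at 1500/well and incubated overnight at 37 °C, then exposed to library compounds for 90 min at 37 °C. Detection reagent was added for 30–60 min at room temperature, and luminescence was read.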
# DRD3 antagonist: antagonists of human D3 dopamine receptor | P35462 | D3R cells, DiscoveRx beta-arrestin luminescence, antagonist mode; stronger effect = lower value | max response, negative = inhibition, % | actives 2.5% (n = 360,000) | AID 652054; in the data active means max response below about -50%; inconclusive means no clear call, values can overlap the other calls
#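 Cells expressing the human receptor were seeded at 1500 cells/well, incubated overnight at 37 degrees C in 5% CO2, then exposed to library compounds with dopamine controls for 90 minutes at 37 degrees C before luminescent detection.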
# D1 antagonist: human D1 dopamine receptor antagonism; P21728; HEK293 TREx D1 cells, calcium flux, dopamine EC80; stronger effect = lower value; activity change, negative = inhibition, % at 10 µM; actives 3.2% (n = 360,000); AID 504652; in the data active means activity change below about -30%
#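 Using tetracycline-induced force-coupled D1 Hek293 cells and a calcium dye, signals were followed for 180 s after compound, then for 180 s after EC80 dopamine, to detect inhibitors.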
# Numbers stand for hits; n = inactive; u = inconclusive; x = no result given. Hits are enriched below; roughly 6% of the tested compounds scored in any of these assays.
SMILES,D1 PAM,D1 agonist,Chronic BCR inh,DRD3 agonist,DRD3 antagonist,D1 antagonist
CCCc1nc2c(C)cc(Br)cn2c1Cc1ccc(OC)cc1C,x,x,x,n,n,x
O=C(CSc1ncnc2c1cnn2-c1ccccc1)NC1CCCC1,n,n,n,n,n,-91
Cc1cccc(C)c1N(CC(O)Cn1c2ccccc2c2ccccc21)S(C)(=O)=O (stereo not given),n,n,u,n,n,-36
O=C(OCCOc1cccc(Cl)c1)C1CCN(S(=O)(=O)c2ccccc2)CC1,n,30,n,n,n,n
S=C(Nc1ccc(Cl)cc1Cl)NC1CCN(Cc2ccccc2)CC1,n,n,u,n,n,n
COc1ccc(C(=O)NCCCN=C2NS(=O)(=O)c3ccccc32)cc1,n,n,n,n,-75,n
CCc1cccc(OCC(=O)Nc2ccc(S(=O)(=O)Nc3cc(C)nc(C)n3)cc2)c1,n,n,x,n,x,n
CCOC(=O)C1=CN(Cc2cccc(F)c2)S(=O)(=O)NC1c1ccc2ccccc2c1 (stereo not given),x,x,n,n,-59,x
CC(CNC(=O)c1cc2cc(S(=O)(=O)N3CCCCC3)ccc2n1C)c1ccccc1 (stereo not given),n,n,x,n,x,n
Cc1cc2nc(-c3ccc(Cl)cc3)c(CC(C)(C)C)n2c(C)c1Br,x,x,x,n,n,x
CN(C)c1nc(-c2ccccc2)nnc1C(F)(F)F,n,n,n,n,-64,n
O=C1CCC/C1=C/Nc1ccc(Cl)cc1,n,n,u,n,n,n
OC[C@@H]1CN(Cc2cccs2)C[C@H](n2cnc3c(N4CCCC4)ncnc32)O1,x,x,x,n,n,x
COc1ccccc1CNc1nc2cc(-c3ccsc3)sc2c(=O)n1C,x,x,x,n,n,x
COc1ccc2nc3sc(C(=O)NCCN4CCc5ccccc5C4)cc3cc2c1,n,n,n,n,-67.7,n
CCc1nc2sc3c(c2c(=O)n1N)CCC3,n,n,n,n,n,n
Cc1cc(OCc2cc(C(=O)NCc3csc(C(C)C)n3)no2)cc(C)c1Cl,n,70.8,n,n,n,-40.8
O=C(NCCC(=O)N1CCN(c2ccccc2O)CC1)c1ccc(Cl)cc1,n,n,n,n,n,n
CCC(Sc1nc2ncccc2o1)C(=O)Nc1cccc(C)c1 (stereo not given),n,n,x,n,x,n
CCN(CC)C(=O)C1=C(C)N(CCCN2CCCC2=O)C(=O)C(CC(=O)NCCN2CCOCC2)C1 (stereo not given),x,x,x,n,n,x
CCOC(=O)c1nn2c(C(F)(F)F)cc(-c3ccc(OC)cc3)nc2c1Br,n,35,n,n,n,n
Cc1oc(-c2cccc(Cl)c2)nc1CS(=O)(=O)CC(=O)NC(C)CCc1ccccc1 (stereo not given),n,n,x,n,x,n
CCOC(=O)/C=C/C(=O)OCC(=O)Nc1ccc([N+](=O)[O-])cc1,n,n,u,n,n,-33
COc1ccccc1-c1cnc(C(O)c2cc(C)ccc2C)[nH]1 (stereo not given),x,x,x,n,n,x
COc1cc(Cl)cc(/C=C/c2ccc3cccc(O)c3n2)c1OC,n,n,u,n,-93.7,n
SMILES,D1 PAM,D1 agonist,Chronic BCR inh,DRD3 agonist,DRD3 antagonist,D1 antagonist
CC(/C=C/c1ccccc1)=N/NC(=O)c1cccc(Br)c1,n,n,u,n,-53,n
O=C(O)c1ccc(Cn2nnc3sc4c(c3c2=O)CCCC4)cc1,n,n,u,n,n,-30.3
CCOc1ccc(-n2nc3cc(C)c(N)cc3n2)cc1,n,n,u,n,n,-30
C[C@H](CO)N1C[C@H](C)[C@@H](CN(C)S(C)(=O)=O)Oc2ccc(NC(=O)C3CC3)cc2C1=O,x,x,n,n,n,x
COc1cc(C)ccc1OCCOCCOc1ccc([N+](=O)[O-])cc1,n,31.0,n,n,n,n
Clc1ccc(-c2nc3nc4ccccc4nc3n2Cc2ccco2)cc1,n,n,u,n,n,-41.0
N#Cc1cccc(C(Br)S(=O)(=O)c2ccccc2)c1 (stereo not given),x,x,x,n,n,x
Cc1cc(Nc2cc(F)ccc2C)nc(-n2nc(C)cc2C)n1,n,n,x,n,x,n
N#C/C(=C\Nc1ccccc1O)c1nc2ccccc2o1,n,n,u,n,n,-36.2
